IL1B secr inh – qHTS for Inhibitors of Inflammasome Signaling: IL-1-beta AlphaLISA Primary Screen; activity change, % at 57.5 µM; THP-1 LPS/ATP IL-1B secretion, AlphaLISA, 16 h; active compounds read low; AID 743279, 2014; hit rate 4.7% among 360,000; in the data active = activity change below about -50%; inconclusive = mostly about -30% to -49%
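Secreted IL-1B measured by AlphaLISA bead assay after 16 h compound exposure of THP-1 cells; compounds (final up to 57.5 uM) added 1 h before LPS (250 ng/mL) and ATP (1.25 mM) stimulation; lower signal means less secretion.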
TDP1 cell CPT – qHTS for Inhibitors of human tyrosyl-DNA phosphodiesterase 1 (TDP1): qHTS in cells in presence of CPT; Potency, µM (doses to about 46.2 µM), for inactives: at the highest dose activity change, negative = growth inhibition, most hits filed as inhibitors; hit rate 12% among 420,000; AID 686979, 2013; chicken DT40 Tdp1-/-;hTDP1 cells + 20 nM CPT, ATP luminescence, 48 h; also: potency is read from the fitted curve at half-maximal effect; nearly all actives have a fitted effect of over 55% in size
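Cell growth measured by CellTiter-Glo luminescence after a minimum 48 h, 37 C compound exposure with 20 nM CPT in Tdp1-knockout DT40 cells stably expressing hTDP1, seeded 400/well; qHTS titration format.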
Gal4-VP16 FLuc – VP16 counterscreen qHTS for inhibitors of ROR gamma transcriptional activity; Drosophila S2 Gal4-VP16 UAS-luciferase, luminescence, 20 h; Potency, µM (top dose mostly 53.6 µM), for the others: at the highest dose activity, negative = inhibition, most hits filed as inhibitors; hit rate 3.5% among 310,000; AID 2546, 2010;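 also: Gal4-VP16 expression switched on by copper sulfate through the metallothionein promoter; potency is read from the fitted curve at half-maximal effect; nearly all actives have a fitted effect of over 50% in size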
DT40 TDP1 no CPT – qHTS for Inhibitors of human tyrosyl-DNA phosphodiesterase 1 (TDP1): qHTS in cells in absence of CPT; DT40 Tdp1-/- hTDP1 cells, no CPT, ATP luminescence, 48 h; Potency, µM (titrated, usually from 46.2 µM), inactives show at the top dose activity change, negative = growth inhibition, usual class: inhibitors; hit rate 15% among 420,000; also: potency is read from the fitted curve at half-maximal effect; nearly all actives have a fitted effect of over 55% in size
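Growth of hTDP1-complemented DT40 Tdp1-knockout cells is measured by ATP luminescence after at least 48 hr compound exposure at 37 °C, with DMSO substituting for the 20 nM CPT used in the parallel screen.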
RORg inh – qHTS for inhibitors of ROR gamma transcriptional activity; Potency, µM (series often up to 53.6 µM), for inactives: top-dose activity change, negative = inhibition, actives largely listed as inhibitors; Drosophila S2 Gal4-RORgamma UAS-luciferase reporter, 20 h; AID 2551, 2010; hit rate 5.4% among 310,000; Nuclear receptor ROR-gamma (Mus musculus), P51450; also: potency is read from the fitted curve at half-maximal effect; nearly all actives have a fitted effect of over 60% in size
Target sequence (P51450 whole entry, looked up, the tested form may be a part): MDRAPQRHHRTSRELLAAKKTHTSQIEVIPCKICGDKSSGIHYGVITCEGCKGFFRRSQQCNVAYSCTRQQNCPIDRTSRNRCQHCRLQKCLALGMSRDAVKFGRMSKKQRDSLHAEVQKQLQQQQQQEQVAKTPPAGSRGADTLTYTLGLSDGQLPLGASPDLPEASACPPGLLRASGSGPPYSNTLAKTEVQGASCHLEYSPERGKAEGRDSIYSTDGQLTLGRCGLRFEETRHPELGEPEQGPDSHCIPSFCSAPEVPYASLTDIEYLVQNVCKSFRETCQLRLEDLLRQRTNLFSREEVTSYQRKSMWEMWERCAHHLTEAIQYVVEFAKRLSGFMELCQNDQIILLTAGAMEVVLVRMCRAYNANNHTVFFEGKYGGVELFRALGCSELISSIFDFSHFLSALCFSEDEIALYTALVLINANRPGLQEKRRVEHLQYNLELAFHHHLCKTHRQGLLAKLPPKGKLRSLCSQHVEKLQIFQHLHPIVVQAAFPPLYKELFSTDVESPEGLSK
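Luciferase reporter read in Schneider cells carrying Gal4-RORγ (mouse) and UAS-Photinus luciferase; cells given compound 1 h before 700 uM copper sulfate induction, then incubated 20 h at ambient temperature.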
LDHA block – qHTS assay for inhibitors of human lactate dehydrogenase; activity change, % (values are at about 110 or 230 µM); L-lactate dehydrogenase A chain (Homo sapiens), P00338; AID 1347041, 2019; hit rate 0.15% among 480,000; purified LDHA, NADH/diaphorase-resazurin fluorescence; active compounds read low; in the data active = activity change below about -30%; inconclusive = mostly about -25% to -30%;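 also: plate controls were DMSO wells for no effect and wells without enzyme for full effect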
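Remaining NADH was detected by diaphorase (0.133 mg/mL) converting 37 µM resazurin to fluorescent resorufin, read at 0 and 20 minutes. The preceding 5-minute room-temperature reaction used 2 nM LDHA, 0.2 mM sodium pyruvate and 0.06 mM NADH at pH 7.4.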
An asterisk follows results filed as active; u = inconclusive; x = not tested or not shown; ! = a repeat was not active. The list is not random: actives were taken first. Their share in the collection is about 18%. Unless noted, calls follow the shape of the dose curve; as a rule, active = well fitted curve in the direction sought with a large enough effect; inconclusive = small, poorly fitted or top-dose-only effect, or another doubt; inactive = no such curve, though single readings can be large; an effect the other way counts as inactive or inconclusive. Unless noted, % is scaled to controls: 0 for no effect and ±100 for the full control effect.

SMILES	IL1B secr inh	TDP1 cell CPT	Gal4-VP16 FLuc	DT40 TDP1 no CPT	RORg inh	LDHA block
COc1ccc(S(=O)(=O)Nc2nc3ccccc3nc2Nc2ccc(C)cc2)cc1	x	x	x	x	x	-2.1
CC(C)(C)c1cc(CCC(=O)NCCc2ccccn2)cc(C(C)(C)C)c1O	23.8	u	1.6%	u	21.8%	-4.9
COc1ccccc1CCNC(=O)C1CCC(=O)N(Cc2ccccc2OC)C1 (stereo unspecified)	-10.3	-17.7%	-1.0%	-21.9%	-18.6%	-4.9
CC(C)=CC1C(C(=O)N(C)CC(=O)NC(C)(C)C)C1(C)C (stereo unspecified)	x	x	x	x	x	-11.0
Cc1cc2ncc(-c3ccc(Cl)cc3)cn2n1	-1.9	-15.1%	-4.5%	-5.4%	4.1%	-12.4
COc1cc2nc3n(c(=O)c2cc1OC)-c1cc2ccccc2cc1C(=O)NC3CC(C)C (stereo unspecified)	-8.8	u	x	u	x	1.3
CCCC(C(=O)NCCc1ccccn1)c1ccccc1 (stereo unspecified)	x	x	x	x	x	4.2
CC(C)c1ccc(NC(=O)c2cc3c(s2)-c2ccccc2SC3)cc1	x	18.4µM*	x	u	x	-4.7
Cc1c(NC(=S)NC(NC(=O)C(C)C)C(Cl)(Cl)Cl)c(=O)n(-c2ccccc2)n1C (stereo unspecified)	24.6	14.6µM*	-6.2%	14.6µM*	10.4%	-6.3
CC(=O)NC(=S)Nc1sc2c(c1C#N)CCCCC2	-74.5*	u	8.91µM*	u	11.2µM*	3.2
Nc1cc([N+](=O)[O-])ccc1O	5.2	u	12.6µM*!	u	-0.6%	8.0
Cc1cc(C)nc(N/N=C/c2c[nH]c3ccccc23)n1	50.3	3.1%	15.0%	2.7%	u	-4.6
NC(=O)c1ccsc1NC(=O)c1coc2ccccc2c1=O	-3.3	u	0.6%	29.1µM*	-12.2%	-2.2
CCOC(=O)c1ccc(NC(=S)NCc2ccccc2)cc1	-8.3	-21.1%	u	u	14.1µM*	-7.4
O=C(Cc1csc(Nc2nc(=S)[nH]c3ccccc23)n1)NCCCN1CCN(c2ccccc2F)CC1	-98.8*	8.2µM*	10µM*	14.6µM*	2µM*	-15.2
COc1ccc(CNC(=O)CSc2nnc(C)n2C2CC2)cc1	x	x	x	x	x	8.4
Cc1ccc(OCc2ccc(C(=O)O)o2)cc1C	-14.9	-13.5%	-28.6%	22.4%	u	-3.4
CCC(c1nnc(SCC(=O)Nc2nnc(-c3ccccc3)o2)o1)N(C)C (stereo unspecified)	65.7	-4.7%	u	-5.7%	12.6µM*	-3.4
CCOC(=O)c1c(-c2ccc(OC)cc2)csc1NC(=O)CCN1C(=O)c2ccccc2C1=O	-17.8	16.4µM*	-0.8%	u	1.8%	0.2
COC(=O)C(NC(=O)CCc1c(C)nc2c(-c3ccccc3)c(C)nn2c1C)C(C)C (stereo unspecified)	x	u	x	25.9µM*	x	-3.4
CN(C)c1ccc2c3c(cccc13)C(=O)N(c1ccccc1)C2=O	x	x	-3.4%	x	-8.5%	x
CCCNC(=S)Nc1cccc(F)c1	x	x	x	x	x	-6.1
CC(C)C[C@@H](CN1CCCC1CN1C(=S)NC[C@@H]1Cc1ccccc1)N1C[C@H](Cc2ccccc2)N(CCc2ccccc2)C1=S (stereo partly specified)	10.8	u	x	9.2µM*	x	-9.7
CN(Cc1ccccc1)C1CCN(Cc2ccc(F)cc2)CC1	x	x	x	x	x	0.8
Cc1cccc(-n2ncc3c(NC4CCCCC4)ncnc32)c1	u	u	u	u	u	-3.8
O=C(NCc1cccc(Cl)c1)c1cnc(N2CCCCC2)c2ccccc12	x	16.4µM*	x	25.9µM*	x	5.8

Bioassay records as filed in PubChem.
